{"source": "the supplement of paper PMC10849652", "note": "The full data set covers some 8,800 targets. This sample favours those with a hit. About 0.5% of all pairs of compound and target were hits.", "data": [{"compound": "CNC(=O)c1ccc(Nc2ncc(C(F)(F)F)c(NCc3nccnc3N(C)S(C)(=O)=O)n2)cc1 [defactinib]", "assay": "log2 fold change, soluble protein after heating vs DMSO (PISA); higher = thermal stabilisation; K562 lysate, 10 uM; active = over 0.2 and 3.5 SD of the protein, either way, in both replicates (recomputed)", "summary_of_the_method": "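Pellets of K562 cells were dounce-homogenised in PBS pH 7.4 with 1 mM MgCl2, and the crude extract was held at 1 mg/mL protein for a 30 min treatment with 10 μM compound. Aliquots were heated for 3 min over 48°C-58°C and pooled before NP-40 was added to 0.5% at 4°C. The supernatant from 21,000xg for 90 min was quantified by TMTpro 16plex LC-MS/MS with channel sums equalised. Values are reported from duplicates as log-two fold change in thermal stability relative to solvent controls.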", "values": [{"target": "YES1 (UniProt P07947)", "sequence (P07947 whole entry, looked up)": "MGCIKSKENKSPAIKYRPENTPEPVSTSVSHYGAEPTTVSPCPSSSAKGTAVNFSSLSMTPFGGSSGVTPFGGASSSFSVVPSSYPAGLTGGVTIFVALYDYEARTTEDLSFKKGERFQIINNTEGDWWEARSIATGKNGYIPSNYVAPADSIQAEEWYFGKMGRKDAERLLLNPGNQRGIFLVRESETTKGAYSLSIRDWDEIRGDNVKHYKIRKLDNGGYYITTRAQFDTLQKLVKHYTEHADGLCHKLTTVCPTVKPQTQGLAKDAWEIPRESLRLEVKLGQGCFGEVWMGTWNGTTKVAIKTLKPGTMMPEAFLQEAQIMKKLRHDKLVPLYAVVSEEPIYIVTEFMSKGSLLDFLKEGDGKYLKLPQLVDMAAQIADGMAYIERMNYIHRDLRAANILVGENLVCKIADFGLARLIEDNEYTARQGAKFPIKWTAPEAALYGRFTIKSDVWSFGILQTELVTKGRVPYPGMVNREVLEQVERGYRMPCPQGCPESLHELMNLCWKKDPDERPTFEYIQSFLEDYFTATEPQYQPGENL", "log2 fold change": "-0.228 (inactive)"}, {"target": "XAB2 (UniProt Q9HCS7)", "log2 fold change": "0.008 (inactive)"}, {"target": "VCPIP1 (UniProt Q96JH7)", "sequence (Q96JH7 whole entry, looked up)": "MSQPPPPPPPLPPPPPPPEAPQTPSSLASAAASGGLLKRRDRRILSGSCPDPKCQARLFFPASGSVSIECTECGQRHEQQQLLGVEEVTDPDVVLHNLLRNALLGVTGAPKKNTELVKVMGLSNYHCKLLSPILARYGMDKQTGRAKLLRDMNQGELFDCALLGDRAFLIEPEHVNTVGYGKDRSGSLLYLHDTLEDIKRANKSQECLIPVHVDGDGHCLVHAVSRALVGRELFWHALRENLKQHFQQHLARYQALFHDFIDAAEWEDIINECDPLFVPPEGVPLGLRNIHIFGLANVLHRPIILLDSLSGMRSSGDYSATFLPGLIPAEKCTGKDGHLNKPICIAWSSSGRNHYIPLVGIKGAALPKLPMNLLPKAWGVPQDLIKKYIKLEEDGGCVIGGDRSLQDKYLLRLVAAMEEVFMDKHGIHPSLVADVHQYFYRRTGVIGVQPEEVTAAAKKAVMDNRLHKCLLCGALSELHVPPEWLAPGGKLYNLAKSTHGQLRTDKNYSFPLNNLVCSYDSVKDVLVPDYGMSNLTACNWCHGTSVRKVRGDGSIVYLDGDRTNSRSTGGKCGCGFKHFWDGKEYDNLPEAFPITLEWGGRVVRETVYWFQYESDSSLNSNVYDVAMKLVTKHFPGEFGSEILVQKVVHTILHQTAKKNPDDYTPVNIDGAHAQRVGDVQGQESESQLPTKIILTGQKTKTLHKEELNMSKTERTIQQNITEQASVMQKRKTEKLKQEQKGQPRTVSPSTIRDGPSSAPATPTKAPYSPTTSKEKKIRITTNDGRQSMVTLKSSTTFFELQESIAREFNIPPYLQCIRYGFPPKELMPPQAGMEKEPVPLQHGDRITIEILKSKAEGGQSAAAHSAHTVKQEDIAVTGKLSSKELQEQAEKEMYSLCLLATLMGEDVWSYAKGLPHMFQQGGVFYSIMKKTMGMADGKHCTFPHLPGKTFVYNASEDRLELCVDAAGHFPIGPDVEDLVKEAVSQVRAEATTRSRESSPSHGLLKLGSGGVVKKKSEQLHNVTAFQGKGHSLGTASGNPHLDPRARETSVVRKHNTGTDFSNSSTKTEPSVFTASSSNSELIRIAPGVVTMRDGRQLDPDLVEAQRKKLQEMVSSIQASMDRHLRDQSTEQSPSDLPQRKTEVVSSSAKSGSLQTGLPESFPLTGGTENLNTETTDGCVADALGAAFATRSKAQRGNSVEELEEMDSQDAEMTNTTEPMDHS", "log2 fold change": "0.022 (inactive)"}, {"target": "ZC3H13 (UniProt Q5T200)", "sequence (Q5T200 whole entry, looked up)": "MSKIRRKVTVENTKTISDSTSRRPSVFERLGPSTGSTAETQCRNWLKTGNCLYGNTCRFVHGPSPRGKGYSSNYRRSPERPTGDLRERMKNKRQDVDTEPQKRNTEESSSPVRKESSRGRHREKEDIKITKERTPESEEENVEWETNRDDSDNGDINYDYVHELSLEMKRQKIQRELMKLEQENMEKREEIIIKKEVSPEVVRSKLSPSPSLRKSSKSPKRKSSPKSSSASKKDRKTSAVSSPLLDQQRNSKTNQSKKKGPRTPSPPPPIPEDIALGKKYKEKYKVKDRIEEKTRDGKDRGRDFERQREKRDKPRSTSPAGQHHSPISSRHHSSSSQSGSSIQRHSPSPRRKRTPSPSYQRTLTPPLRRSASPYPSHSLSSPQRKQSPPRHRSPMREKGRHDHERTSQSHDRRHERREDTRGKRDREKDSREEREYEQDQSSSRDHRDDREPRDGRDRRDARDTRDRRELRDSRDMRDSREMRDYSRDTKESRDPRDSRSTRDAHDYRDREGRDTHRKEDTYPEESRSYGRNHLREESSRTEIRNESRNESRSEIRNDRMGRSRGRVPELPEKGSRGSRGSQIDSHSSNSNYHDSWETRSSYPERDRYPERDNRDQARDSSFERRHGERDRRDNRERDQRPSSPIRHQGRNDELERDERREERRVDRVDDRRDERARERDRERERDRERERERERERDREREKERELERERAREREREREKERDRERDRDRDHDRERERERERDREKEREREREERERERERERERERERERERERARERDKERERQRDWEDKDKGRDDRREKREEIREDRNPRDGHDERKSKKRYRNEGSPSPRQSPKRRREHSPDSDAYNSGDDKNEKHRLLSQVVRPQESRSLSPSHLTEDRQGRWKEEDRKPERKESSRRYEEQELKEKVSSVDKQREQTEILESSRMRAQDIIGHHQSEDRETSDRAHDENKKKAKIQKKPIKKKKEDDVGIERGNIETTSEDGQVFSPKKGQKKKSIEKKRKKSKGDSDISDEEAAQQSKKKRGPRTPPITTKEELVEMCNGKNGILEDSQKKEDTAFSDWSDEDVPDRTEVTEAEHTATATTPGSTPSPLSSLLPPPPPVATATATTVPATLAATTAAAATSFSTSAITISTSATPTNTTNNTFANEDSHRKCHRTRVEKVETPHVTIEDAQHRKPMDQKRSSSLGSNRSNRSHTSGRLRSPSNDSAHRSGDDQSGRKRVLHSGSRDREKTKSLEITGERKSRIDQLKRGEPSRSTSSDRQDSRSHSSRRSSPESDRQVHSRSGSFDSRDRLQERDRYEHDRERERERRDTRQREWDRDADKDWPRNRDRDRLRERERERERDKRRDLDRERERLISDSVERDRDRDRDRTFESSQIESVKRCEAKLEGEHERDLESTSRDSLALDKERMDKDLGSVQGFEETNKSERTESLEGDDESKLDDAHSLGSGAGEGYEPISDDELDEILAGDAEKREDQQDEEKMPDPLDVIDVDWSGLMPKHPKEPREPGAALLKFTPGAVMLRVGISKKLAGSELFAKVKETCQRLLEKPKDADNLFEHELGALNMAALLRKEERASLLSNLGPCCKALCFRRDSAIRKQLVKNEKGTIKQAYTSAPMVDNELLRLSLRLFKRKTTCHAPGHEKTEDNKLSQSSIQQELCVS", "log2 fold change": "0.088 (inactive)"}, {"target": "ZNF609 (UniProt O15014)", "log2 fold change": "-0.026 (inactive)"}, {"target": "ZC3H11A (UniProt O75152)", "log2 fold change": "-0.066 (inactive)"}, {"target": "VPS28 (UniProt Q9UK41)", "sequence (Q9UK41 whole entry, looked up)": "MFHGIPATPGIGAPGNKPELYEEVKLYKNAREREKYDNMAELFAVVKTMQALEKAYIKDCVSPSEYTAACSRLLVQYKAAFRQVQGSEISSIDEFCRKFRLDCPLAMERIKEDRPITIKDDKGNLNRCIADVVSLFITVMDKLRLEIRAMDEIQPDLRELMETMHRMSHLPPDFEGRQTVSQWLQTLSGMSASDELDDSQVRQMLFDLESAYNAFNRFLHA", "log2 fold change": "-0.018 (inactive)"}, {"target": "ZMYM4 (UniProt Q5VZL5)", "log2 fold change": "0.096 (inactive)"}, {"target": "ZNF217 (UniProt O75362)", "log2 fold change": "-0.045 (inactive)"}, {"target": "YDJC (UniProt A8MPS7)", "log2 fold change": "-0.026 (inactive)"}, {"target": "XPNPEP1 isoform 3 (UniProt Q9NQW7)", "log2 fold change": "-0.001 (inactive)"}, {"target": "USP9X (UniProt Q93008)", "log2 fold change": "0.026 (inactive)"}, {"target": "UQCRC2 (UniProt P22695)", "log2 fold change": "0.014 (inactive)"}, {"target": "WRB (UniProt O00258)", "log2 fold change": "-0.003 (inactive)"}, {"target": "ZBTB33 (UniProt Q86T24)", "log2 fold change": "-0.062 (inactive)"}, {"target": "WDR62 isoform 4 (UniProt O43379)", "log2 fold change": "-0.007 (inactive)"}, {"target": "XPO6 (UniProt Q96QU8)", "sequence (Q96QU8 whole entry, looked up)": "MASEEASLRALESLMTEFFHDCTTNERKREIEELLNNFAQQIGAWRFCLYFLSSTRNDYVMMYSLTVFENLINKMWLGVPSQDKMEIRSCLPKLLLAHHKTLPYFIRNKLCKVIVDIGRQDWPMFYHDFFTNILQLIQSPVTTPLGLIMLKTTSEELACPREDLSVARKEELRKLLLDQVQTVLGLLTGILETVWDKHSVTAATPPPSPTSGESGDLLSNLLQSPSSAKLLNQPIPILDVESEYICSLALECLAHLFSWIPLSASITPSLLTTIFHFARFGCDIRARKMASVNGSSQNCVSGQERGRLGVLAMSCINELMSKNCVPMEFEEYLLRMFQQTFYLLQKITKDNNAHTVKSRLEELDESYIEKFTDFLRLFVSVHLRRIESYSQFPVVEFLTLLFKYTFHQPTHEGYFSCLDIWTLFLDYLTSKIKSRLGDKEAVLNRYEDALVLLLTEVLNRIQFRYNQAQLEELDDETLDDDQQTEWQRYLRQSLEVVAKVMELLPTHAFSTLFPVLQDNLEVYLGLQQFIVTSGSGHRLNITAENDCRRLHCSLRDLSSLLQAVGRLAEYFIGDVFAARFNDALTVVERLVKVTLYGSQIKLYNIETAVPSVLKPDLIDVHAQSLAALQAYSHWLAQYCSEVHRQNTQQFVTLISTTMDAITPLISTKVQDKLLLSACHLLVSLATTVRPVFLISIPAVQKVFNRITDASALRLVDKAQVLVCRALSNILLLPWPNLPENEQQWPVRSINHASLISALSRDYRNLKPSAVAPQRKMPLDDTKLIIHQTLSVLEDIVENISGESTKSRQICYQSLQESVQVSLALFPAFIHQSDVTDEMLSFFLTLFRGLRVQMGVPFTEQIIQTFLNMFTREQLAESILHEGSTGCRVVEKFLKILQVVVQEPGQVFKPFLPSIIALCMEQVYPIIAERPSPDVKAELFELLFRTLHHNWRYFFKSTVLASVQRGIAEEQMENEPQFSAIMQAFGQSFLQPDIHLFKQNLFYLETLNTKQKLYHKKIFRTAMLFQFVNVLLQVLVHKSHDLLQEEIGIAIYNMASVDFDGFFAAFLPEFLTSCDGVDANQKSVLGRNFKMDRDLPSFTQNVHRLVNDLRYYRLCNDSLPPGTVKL", "log2 fold change": "-0.025 (inactive)"}, {"target": "VPS35L (UniProt Q7Z3J2)", "log2 fold change": "0.036 (inactive)"}, {"target": "YEATS4 (UniProt O95619)", "log2 fold change": "0.007 (inactive)"}, {"target": "YWHAQ (UniProt P27348)", "sequence (P27348 whole entry, looked up)": "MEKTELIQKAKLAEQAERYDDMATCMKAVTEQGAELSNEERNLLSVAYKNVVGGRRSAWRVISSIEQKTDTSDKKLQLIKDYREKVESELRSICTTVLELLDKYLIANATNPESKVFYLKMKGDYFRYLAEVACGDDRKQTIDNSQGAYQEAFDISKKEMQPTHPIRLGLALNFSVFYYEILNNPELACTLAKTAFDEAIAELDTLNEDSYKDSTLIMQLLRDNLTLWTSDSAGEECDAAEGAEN", "log2 fold change": "0 (inactive)"}, {"target": "VRK1 (UniProt Q99986)", "log2 fold change": "-0.067 (inactive)"}, {"target": "ZC3HC1 (UniProt Q86WB0)", "log2 fold change": "-0.015 (inactive)"}, {"target": "USP3 (UniProt Q9Y6I4)", "log2 fold change": "0.013 (inactive)"}]}]}
